These molecules were tested against Neuropilin-1 (Homo sapiens) (UniProt O14786) (assay: NRP-1 b1b2 CendR peptide binding inhibitors, dose response, biochemical, FP and AlphaScreen panel (AID 651650)). Conditions: NRP-1 b1b2 / RPARPAR peptide binding, FP or AlphaScreen; run 1, at 100 µM (top of the series).
Neuropilin-1 (Homo sapiens), sequence (O14786 whole entry, looked up): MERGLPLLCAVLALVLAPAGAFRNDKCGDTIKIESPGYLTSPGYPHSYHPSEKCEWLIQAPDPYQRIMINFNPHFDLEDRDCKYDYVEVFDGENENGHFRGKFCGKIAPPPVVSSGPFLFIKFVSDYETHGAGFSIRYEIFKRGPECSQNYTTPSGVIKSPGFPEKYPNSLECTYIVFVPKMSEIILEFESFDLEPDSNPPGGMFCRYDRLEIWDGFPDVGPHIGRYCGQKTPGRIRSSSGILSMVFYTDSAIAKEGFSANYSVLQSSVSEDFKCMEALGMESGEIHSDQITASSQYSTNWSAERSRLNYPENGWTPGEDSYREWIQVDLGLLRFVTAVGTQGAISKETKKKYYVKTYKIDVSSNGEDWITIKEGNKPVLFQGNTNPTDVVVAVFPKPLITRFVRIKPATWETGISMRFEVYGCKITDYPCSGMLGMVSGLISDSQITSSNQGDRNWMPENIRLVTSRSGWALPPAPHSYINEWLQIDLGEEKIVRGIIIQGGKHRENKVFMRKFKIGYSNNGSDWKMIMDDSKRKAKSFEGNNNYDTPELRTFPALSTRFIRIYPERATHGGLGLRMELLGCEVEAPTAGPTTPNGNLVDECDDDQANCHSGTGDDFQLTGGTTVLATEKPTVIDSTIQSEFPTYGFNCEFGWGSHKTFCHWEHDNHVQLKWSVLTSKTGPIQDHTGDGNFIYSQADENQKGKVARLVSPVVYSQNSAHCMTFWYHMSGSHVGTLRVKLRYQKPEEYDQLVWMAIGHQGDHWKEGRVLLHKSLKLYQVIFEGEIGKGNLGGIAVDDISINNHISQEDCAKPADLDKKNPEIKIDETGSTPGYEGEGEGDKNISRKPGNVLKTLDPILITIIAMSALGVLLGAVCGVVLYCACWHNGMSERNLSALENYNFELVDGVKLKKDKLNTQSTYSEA
`COc1ccc(C(=O)N2CCC(C(=O)NCc3ccccn3)CC2)cc1` showed an inhibition of 20.9%.
Molecule `CC(=O)N1CCSc2ccc(S(=O)(=O)Nc3ccc(C)cc3)cc21` has an inhibition of 47.7%.
For `CCCn1c(C)cc(C(=O)CSc2nc3nc(C)cc(C)n3n2)c1C`, the inhibition was 5.46%.
In the case of `Cc1ccc(Nc2c(-c3ccccc3O)nc3ncccn23)cc1`, the inhibition is reported as 19.2%.
In the case of `Cc1cccc(C)c1Nc1nnc(SCC(=O)Nc2cc(S(=O)(=O)N3CCCCC3)ccc2Cl)s1`, the inhibition is reported as -15.9%.
Work on `CCOCCCNC(=O)C(c1ccc(C)cc1)N(Cc1cccs1)C(=O)c1ccccc1O` (stereo not drawn) yielded an inhibition of 24.4%.
`CCO[C@@H]1OC(C(=O)NCc2ccccc2)=C[C@H](c2ccc(Br)cc2)[C@H]1CCCO` gave an inhibition of 102%.
In the case of `COc1ccc(CN2C(=O)c3ccccc3C2=O)cc1C(=O)Nc1ccccc1N1CCOCC1`, the inhibition is reported as 30%.
`COc1ccc(-c2cc(C)no2)cc1S(=O)(=O)NCc1cccc(C)c1` showed an inhibition of 23.2%.
For `O=C(O)c1cccc(N2C(=O)c3cc([N+](=O)[O-])cc4cc([N+](=O)[O-])cc(c34)C2=O)c1`, the inhibition was 32.7%.
With `O=C(NCCOC(=O)c1ccccc1)c1ccccc1` the inhibition was 72.3%.
`Cc1ccc(C(=O)NCCCc2ccccc2)c(C)c1` was tested, and the inhibition was 37.1%.
Molecule `Cc1ccc(NNS(=O)(=O)c2ccc(C)cc2)cc1` has an inhibition of 16.2%.
Molecule `CCOC(=O)N1CCN(C(=O)Nc2ccc3nc(C)c(C)nc3c2)CC1` has an inhibition of -6.06%.
For `O=C(NCc1ccccc1)C(c1cccnc1)N(C(=O)c1ccccn1)c1ccccc1F` (stereo not drawn), the inhibition was 43.9%.
With `COc1cccc(N2[C@@H](CC(C)=O)c3ccc(/C=C/C(C)=O)cc3S2(=O)=O)c1` the inhibition was 10.9%.
Work on `O=C1CCCN1CCCNc1nc(NCc2cccs2)nc2ccsc12` yielded an inhibition of 81.3%.
`COc1ccc(S(=O)(=O)N2CCCCC2)cc1NC(=O)c1c(F)cccc1Cl` was tested, and the inhibition was 37.3%.
Molecule `CC(=O)Nc1cccc(-c2csc(NCc3ccccc3)n2)c1` has an inhibition of 26.4%.
Molecule `NC(=O)C1CCN(c2nc(-c3ccc4occc(=O)c4c3)cs2)CC1` has an inhibition of 53.3%.
`COc1ccc(Cn2c3ccc(OC)cc3c3nc4ccccc4nc32)cc1` was tested, and the inhibition was 78.8%.
`COc1ccc(/C=N/NC(=O)c2cc(C(C)(C)C)[nH]n2)cc1COc1ccc(F)cc1F` was tested, and the inhibition was 26%.
`COC(=O)c1ccn(C(=O)c2ccc(Cl)cc2)n1` gave an inhibition of 39.2%.
`NC(=O)C1CCCN(C(=O)c2ccc3nc(Cc4cccc(Cl)c4)oc3c2)C1` (stereo not drawn) showed an inhibition of 101%.
With `CN(C)/N=C/c1ccc(Sc2ccc([N+](=O)[O-])cc2[N+](=O)[O-])o1` the inhibition was 55.1%.
With `CN(C)Cc1cc(C(F)(F)F)ccc1C(O)(c1ccccc1)c1ccccc1` the inhibition was -5.25%.
`CCOC(=O)C1(Cc2cccc(F)c2)CCN(Cc2ccon2)CC1` was tested, and the inhibition was 61.1%.
Molecule `CCCCN(c1ccccc1)S(=O)(=O)c1ccc2c(c1)CCN2C(=O)CCC(=O)O` has an inhibition of 8.36%.
Molecule `CC1(C)c2ccccc2C(=O)c2ccccc21` has an inhibition of -7.21%.
With `CCN(CC)C(=O)c1cccc(-c2csc(C(NC(C)=O)c3cccc(OC)c3)n2)c1` (stereo not drawn) the inhibition was 18.7%.
For `CCNC(=O)C1(C)CCCN(C(=O)c2nc(C)oc2C)C1` (stereo not drawn), the inhibition was 20.1%.
`C=CCn1c(SCC(=O)Nc2ncc(Cc3ccc(Br)cc3)s2)nnc1-c1ccncc1` gave an inhibition of 42%.
Molecule `COc1ccc(Cl)cc1NC(=O)C(C)N1CCc2ccccc21` (stereo not drawn) has an inhibition of 82.6%.
With `N#Cc1ccc(COC(=O)c2cnc(Cl)c(Cl)c2)cc1` the inhibition was 36.5%.
`Cc1ccc2cc(CN(c3ccccc3C)S(=O)(=O)c3ccccc3)c(=O)[nH]c2c1` showed an inhibition of 41.9%.
`Cc1c(CC(=O)O)c(=O)oc2cc(OCc3ccc(F)cc3Cl)ccc12` showed an inhibition of -12.1%.
Molecule `Cc1onc(-c2ccc(Cl)cc2Cl)c1-c1csc(COc2ccccc2)n1` has an inhibition of 65.6%.
For `CCN(C[C@H]1N[C@@](CC)(C(=O)OC)[C@H]2C(=O)N(C)C(=O)[C@@H]12)S(=O)(=O)c1ccc(OC)cc1`, the inhibition was 30.5%.
